# Results filed as inconclusive are left out. Activity calls are given as the source filed them. The calls were made as follows, unless noted: active = hit-call score of the fitted dose curve at least 0.9, where 1 is the maximum; inactive = score below 0.9.
# Columns and labels:
# [1] = CCTE_Shafer_MEA_dev_firing_rate_mean: CCTE's Neural Network Formation Assay for Mean Firing Rate, Shafer Lab (AID 2284031)
# In short: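 Primary rat cortical neurons on 48-well, 16-electrode MEAs (PEI-coated, laminin at plating), exposed from day 0 with compound renewed at DIV 5 and 9. Spikes recorded DIV 5, 7, 9, 12; well-mean firing rate collapsed to trapezoidal AUC, loss-of-signal vs DMSO.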
# [2] = CCTE_Shafer_MEA_dev_per_burst_spike_percent: CCTE's Neural Network Formation Assay for Percent of Spikes in a Burst, Shafer Lab (AID 2284032)
# In short: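 Rat primary cortical neurons on 16-electrode MEA wells, dosed from plating day 0 for 12 days with renewal on DIV 5 and 9; spikes-in-bursts percentage averaged over bursting electrodes, collapsed as AUC across days 5, 7, 9, 12; loss direction versus DMSO.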
# [3] = CCTE_Shafer_MEA_dev_active_electrodes_number: CCTE's Neural Network Formation Assay for Number of Active Electrodes, Shafer Lab (AID 2284040; active = hit-call score of the fitted dose curve at least 0.9, where 1 is the maximum)
# In short: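 Rat cortical primary cultures, 1.5 x 10^5 cells/well, PEI-coated MEA, laminin drop. Continuous exposure DIV 0–12; full media/compound change DIV 5, 9. Readout: electrodes with mean firing ≥5 spikes/min; AUC across days; loss vs DMSO.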
# [4] = CCTE_Shafer_MEA_dev_burst_rate: CCTE's Neural Network Formation Assay for Burst Rate, Shafer Lab (AID 2284042)
# In short: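 Exposure ran continuously over 12 days of network development in rat cortical cultures, with compound refreshed during full media changes on DIV 5 and 9. Single-electrode bursts per recording time, well-mean over active electrodes, trapezoidal AUC across days 5–12, fitted downward relative to DMSO.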
# [5] = CCTE_Shafer_MEA_dev_bursting_electrodes_number: CCTE's Neural Network Formation Assay for Number of Bursting Electrodes, Shafer Lab (AID 2284043; active = hit-call score of the fitted dose curve at least 0.9, where 1 is the maximum)
# In short: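 Primary rat cortical neurons plated on 16-electrode MEA wells, exposed from day 0 with compound renewed at DIV 5 and 9. Electrodes bursting ≥1 burst per 2 min counted on days 5, 7, 9 and 12; trapezoidal AUC across days, fitted for loss versus DMSO.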
# [6] = CCTE_Shafer_MEA_dev_per_burst_interspike_interval: CCTE's Neural Network Formation Assay for Burst Interspike Interval, Shafer Lab (AID 2284044);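 also: mean spike spacing inside bursts as AUC over recordings on days 5 7 9 12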
# In short: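 Rat cortical primary cultures, 16 electrodes/well; compound from plating, renewed with full media change DIV 5 and 9. Spikes via adaptive detector; per-burst ISI well-mean over active bursting electrodes; AUC of DIV 5/7/9/12 recordings; loss-direction fit vs DMSO.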
# [7] = CCTE_Shafer_MEA_dev_burst_duration_mean: CCTE's Neural Network Formation Assay for Mean Burst Duration, Shafer Lab (AID 2284045)
# In short: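 Primary rat cortical neurons on 48-well 16-electrode MEA plates, exposed from day 0 with renewal at DIV 5 and 9; spontaneous activity recorded on days 5, 7, 9, 12. Well-mean burst duration across bursting electrodes, collapsed as trapezoidal AUC; DMSO baseline.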
# [8] = CCTE_Shafer_MEA_dev_interburst_interval_mean: CCTE's Neural Network Formation Assay for Mean Interburst Interval, Shafer Lab (AID 2284046);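 also: well-mean interburst interval of bursting electrodes as AUC over four recording days; curve fitted for decrease in interburst interval relative to DMSO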
# In short: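 Primary rat cortical neurons on PEI-coated 48-well MEA plates (laminin added with cells at plating) (16 electrodes/well), exposed from plating day 0 with renewal at DIV 5 and 9. Mean inter-burst interval averaged over bursting electrodes, AUC across days 5, 7, 9, 12; DMSO baseline.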
# [9] = CCTE_Shafer_MEA_dev_inter_network_spike_interval_mean: CCTE's Neural Network Formation Assay for Mean Inter-network Spike Interval, Shafer Lab (AID 2284047)
# In short: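 Mean time between consecutive network-spike peaks, recorded extracellularly (adaptive spike detection) on DIV 5, 7, 9 and 12, summarized as trapezoidal AUC. Rat cortical cultures on MEAs dosed continuously days 0–12, re-dosed at feeds; loss-of-signal fit relative to DMSO.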
# [10] = CCTE_Shafer_MEA_dev_network_spike_number: CCTE's Neural Network Formation Assay for Number of Network Spikes, Shafer Lab (AID 2284048)
# In short: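 Primary rat cortical neurons on PEI/laminin 48-well MEA plates, dosed from plating day 0 for 12 days, renewed at DIV 5 and 9. Network spike counts recorded DIV 5, 7, 9, 12, collapsed as trapezoidal AUC; DMSO baseline.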
# [11] = CCTE_Shafer_MEA_dev_network_spike_peak: CCTE's Neural Network Formation Assay for Mean Number of Electrodes in Network Spike, Shafer Lab (AID 2284049)
# In short: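 Network-spike peak electrode count from recordings on days 5, 7, 9 and 12 was combined as trapezoidal area under the curve. Rat cortical cultures were treated continuously from plating, with compound renewed at each feed (DIV 5, 9); fits versus DMSO.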
# [12] = CCTE_Shafer_MEA_dev_spike_duration_mean: CCTE's Neural Network Formation Assay for Mean Spike Duration, Shafer Lab (AID 2284051);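 also: mean network spike duration pooled as area under curve over DIV 5 to 12 recordings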
# In short: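 Spontaneous activity was recorded on days 5, 7, 9 and 12 from rat cortical cultures grown on microelectrode arrays and dosed continuously from day 0, with media and compound renewed after the DIV 5 and 9 recordings. Network-spike duration was collapsed by area under the curve.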
# [13] = CCTE_Shafer_MEA_dev_per_network_spike_spike_number_mean: CCTE's Neural Network Formation Assay for Mean Number of Spikes in a Network Spike, Shafer Lab (AID 2284053)
# In short: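 Mean spike count within each network spike, taken in a 0.05 s window at its peak, was recorded on days 5, 7, 9 and 12 and integrated as trapezoidal area under the curve. Rat cortical cultures on MEA plates received continuous compound from day 0, refreshed at medium changes on DIV 5 and 9.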
# [14] = CCTE_Shafer_MEA_dev_per_network_spike_spike_percent: CCTE's Neural Network Formation Assay for Percent of Spikes in a Network Spike, Shafer Lab (AID 2284054)
# In short: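 Rat primary cortical neurons were grown on 48-well MEA plates (16 electrodes/well), exposed from plating day 0 through day 12, with treatment renewed on DIV 5 and 9. Percent of spikes within 0.05 s network-spike peaks was measured, summarised as AUC across days 5, 7, 9, 12.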
# [15] = CCTE_Shafer_MEA_dev_mutual_information_norm: CCTE's Neural Network Formation Assay for Mutual Information Normalization, Shafer Lab (AID 2284091)
# In short: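 Primary rat cortical neurons on PEI-coated 48-well MEA plates, 1.5 x 10^5 cells/well, exposed from day 0 through day 12 with re-dosing at DIV 5 and 9. Mutual information between electrodes recorded days 5, 7, 9, 12; trapezoidal AUC, loss-of-signal fit versus DMSO.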
# [16] = UKN2_HCS_IMR90_neural_migration: University of Konstanz (UKN) Leist Lab Neural Crest Cell Migration Assay in human induced IMR90 Pluripotent Stem Cells (UKN2) (AID 2284204); conditions: actives raise or lower the signal
# In short: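 iPSC-derived IMR90 neural crest cells seeded around stoppers on PLO/laminin/fibronectin; migration started in N2-S medium with EGF/FGF, compounds added after 24 h for 24 h. Migration into cell-free area imaged after calcein-AM/Hoechst staining; bidirectional fit versus DMSO.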
# [17] = IUF_NPC1b_proliferation_BrdU_72hr: Leibniz Research Institute for Environmental Medicine (IUF) 72-hour Neural Progenitor Cell Bromodeoxyuridine (BrdU) Proliferation Assay (NPC1b) (AID 2284207)
# In short: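 BrdU luminescence ELISA quantified DNA synthesis over the last 16 h of a 72 h exposure, fitted against DMSO. Primary hNPC spheres from gestational week 16-19 cortex grown with EGF/FGF at 37C, pH 7.2-7.6.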
# [18] = IUF_NPC1a_proliferation_area_72hr: Leibniz Research Institute for Environmental Medicine (IUF) 72-hour Neural Progenitor Cell Proliferation Area Assay (NPC1a) (AID 2284208)
# In short: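 Read-out: increase in sphere area over 72 h by automated phase-contrast imaging, fitted in positive direction versus DMSO baseline. One hNPC sphere (0.25-0.35 mm) per well in EGF/FGF medium; growth-factor withdrawal served as positive control.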
# [19] = IUF_NPC1_viability_72hr: Viability Assessment at 72 hours in the Leibniz Research Institute for Environmental Medicine (IUF) Neural Progenitor Cell Proliferation Assay (NPC1) (AID 2284209)
# In short: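 Human fetal-cortex neural progenitor spheres (0.25–0.35 mm, one per well) grown in EGF/FGF proliferation medium at 37C, pH 7.2-7.6, exposed 72 h without renewal; viability read as alamar blue resazurin-to-resorufin fluorescence relative to DMSO.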
# [20] = CCTE_Mundy_HCI_Cortical_Synap_Neur_Matur_NeuriteSpotCountPerNeuriteLength: CCTE's Synaptogenesis and Neurite Maturation Assay in rat cortical cells for Neurite Spot Count per Neurite Length, Mundy Lab (AID 2284210)
# In short: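 Rat primary cortical cultures, AraC added at DIV 5 to suppress glia; chemical exposure from DIV 7 to DIV 12. Fixed cells stained for MAP2 and synaptophysin plus Hoechst; synaptophysin puncta per neurite length quantified by high-content imaging, relative to DMSO.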
# [21] = CCTE_Mundy_HCI_Cortical_Synap_Neur_Matur_BPCount: CCTE's Synaptogenesis and Neurite Maturation Assay in rat cortical cells for Branch Point Count, Mundy Lab (AID 2284211)
# In short: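 Branch point number is quantified by automated imaging of fluorescently labelled neurites and synapses in rat primary cortical neurons exposed from DIV 7 to DIV 12. Activity is analysed relative to DMSO negative control.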
# [22] = CCTE_Mundy_HCI_Cortical_NOG_NeuriteCount: CCTE's Neurite Outgrowth Assay in rat cortical cells for Neurite Count, Mundy Lab (AID 2284212);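 also: cells fixed about two days after chemical exposure began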
# In short: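 Neurite number per cell from high-content imaging of betaIII-tubulin immunostaining, with Hoechst nuclear counterstain.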
structure (smiles),measurement,setting,value
Cc1[nH]n(C)c(=O)c1C(=O)c1ccc(C(F)(F)F)cc1S(C)(=O)=O,outcome,[1],inactive
same,outcome,[2],inactive
same,outcome,[3],inactive
same,outcome,[4],inactive
same,outcome,[5],inactive
same,outcome,[6],inactive
same,outcome,[7],inactive
same,outcome,[8],inactive
same,outcome,[9],inactive
same,outcome,[10],inactive
same,outcome,[11],inactive
same,outcome,[12],inactive
same,outcome,[13],inactive
same,outcome,[14],inactive
same,outcome,[15],inactive
same,outcome,[16],inactive
same,AC50,[17],43.4 µM (active)
same,outcome,[18],inactive
same,outcome,[19],inactive
same,outcome,[20],inactive
same,outcome,[21],inactive
same,outcome,[22],inactive

# Source: PubChem BioAssay (EPA / NIEHS)
